Compounds with a hit are over-represented: about 1.2% of the library has one in this group of screens.
PLC-gamma1 inh – PLC-gamma1 enzyme inhibitors, primary screen, biochemical, fluorescence, purified enzyme; 1-phosphatidylinositol 4,5-bisphosphate phosphodiesterase gamma-1 (Homo sapiens), P19174; fluorogenic substrate; inhibition, % at 12.2 µM; actives 0.84% (n = 370,000); AID 720700, 2013
GC-B act – human GC-B receptor activators, primary screen, HEK293 GC-B cells, cGMP TR-FRET, EC30 CNP; 0% at EC30 CNP, 100% saturating CNP; activation, % at 10 µM; actives 0.11% (n = 370,000); Atrial natriuretic peptide receptor 2 (Homo sapiens), P20594;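 active = activation at 10 µM reaching about 35% in either raw or pattern-adjusted values, limit read from the data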
PLCb3 inh – human PLC-beta3 inhibitors, primary screen, biochemical, fluorescence; 1-phosphatidylinositol 4,5-bisphosphate phosphodiesterase beta-3 (Homo sapiens), Q01970; AID 720704, 2013; Purified PLC-beta3, fluorogenic substrate; actives 0.18% (n = 370,000); inhibition, % at 12.2 µM; in the data active = inhibition above about 11%;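 also: 0% = median of compound wells on plate and 100% = full blocker control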
Target sequence (Q01970 whole entry, looked up): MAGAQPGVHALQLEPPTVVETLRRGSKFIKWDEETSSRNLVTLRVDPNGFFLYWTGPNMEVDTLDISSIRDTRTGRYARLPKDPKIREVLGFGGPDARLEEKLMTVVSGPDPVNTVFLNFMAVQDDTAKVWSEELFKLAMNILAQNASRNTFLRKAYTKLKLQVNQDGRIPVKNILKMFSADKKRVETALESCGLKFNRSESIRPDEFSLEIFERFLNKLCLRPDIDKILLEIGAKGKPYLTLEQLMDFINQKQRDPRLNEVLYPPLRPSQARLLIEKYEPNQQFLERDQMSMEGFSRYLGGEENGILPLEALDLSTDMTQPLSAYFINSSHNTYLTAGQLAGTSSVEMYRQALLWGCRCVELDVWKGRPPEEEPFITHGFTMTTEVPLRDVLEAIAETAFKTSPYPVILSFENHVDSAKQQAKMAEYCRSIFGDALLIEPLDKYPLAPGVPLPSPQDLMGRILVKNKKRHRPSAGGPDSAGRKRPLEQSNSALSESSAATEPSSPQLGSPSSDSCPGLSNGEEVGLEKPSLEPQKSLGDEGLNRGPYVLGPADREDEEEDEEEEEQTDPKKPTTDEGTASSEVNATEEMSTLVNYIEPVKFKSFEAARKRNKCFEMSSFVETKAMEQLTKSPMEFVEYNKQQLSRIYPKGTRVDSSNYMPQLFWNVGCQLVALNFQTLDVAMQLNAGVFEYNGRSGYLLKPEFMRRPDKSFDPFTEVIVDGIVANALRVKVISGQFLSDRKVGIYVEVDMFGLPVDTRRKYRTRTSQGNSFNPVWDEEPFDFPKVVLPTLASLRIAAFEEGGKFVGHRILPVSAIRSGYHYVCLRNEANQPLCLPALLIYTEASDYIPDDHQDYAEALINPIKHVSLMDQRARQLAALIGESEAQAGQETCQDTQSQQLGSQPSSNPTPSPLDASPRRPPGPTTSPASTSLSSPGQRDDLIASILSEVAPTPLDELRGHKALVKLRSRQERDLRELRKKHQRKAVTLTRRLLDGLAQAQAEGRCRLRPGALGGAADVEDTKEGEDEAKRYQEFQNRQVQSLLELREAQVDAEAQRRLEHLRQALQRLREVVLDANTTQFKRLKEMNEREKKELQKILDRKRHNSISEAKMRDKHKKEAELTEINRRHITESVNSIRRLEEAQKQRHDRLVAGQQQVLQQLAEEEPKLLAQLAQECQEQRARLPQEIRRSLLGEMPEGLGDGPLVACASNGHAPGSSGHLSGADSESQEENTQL
GC-A act – GC-A stimulated cGMP production enhancers – HEK293 GC-A cells, cGMP TR-FRET, EC30 ANP, primary screen; Atrial natriuretic peptide receptor 1 (Homo sapiens), P16066; 0% at EC30 ANP, 100% saturating ANP; activation, % at 10 µM; actives 0.14% (n = 370,000); AID 1671463, 2021; in the data active = activation above about 40%
PLCgamma1 ctr – PLC-gamma1 enzyme inhibitors, counter-screen for PLC-beta3 inhibitor project, biochemical, fluorescence; actives 3.1% (n = 3,300); purified PLC-gamma1, fluorogenic substrate; AID 743258, 2014; inhibition, % at 12.3 µM; shares compounds with PLC-gamma1 inh
PLCb3 confirm – PLC-beta3 inhibitor confirmation, biochemical, fluorescence, purified enzyme; shares compounds with PLC-gamma1 inh; fluorogenic substrate fluorescence; inhibition, % at 12.3 µM; actives 1% (n = 3,300); AID 743261, 2014; in the data active = inhibition above about 11%
* marks the source's active call; other numbers are inactive results. Rule as the data show it, unless noted: active = inhibition above about 9.5%; inactive = the rest.

How did COc1ccc(C(=O)Nc2ccccc2C(=O)N2CCOCC2)cc1OC do in these assays?
PLC-gamma1 inh: 9.8*; GC-B act: 0.1; PLCb3 inh: 7.2; GC-A act: -2.3; PLCgamma1 ctr: -6.0; PLCb3 confirm: -1.4

How did CCOC(=O)C1(CCc2ccccc2)CCN(Cc2ccccn2)CC1 do in these assays?
PLC-gamma1 inh: 9.9*; GC-B act: -1.4; PLCb3 inh: 0.9; GC-A act: -1.6; PLCgamma1 ctr: -6.8; PLCb3 confirm: -0.8

How did CN(C)CCCNC(=O)COc1ccc(Br)cc1Cl do in these assays?
PLC-gamma1 inh: 2.1; GC-B act: -2.0; PLCb3 inh: 1.1; GC-A act: 2.6

Results for O=C(CNc1cccc(S(=O)(=O)N2CCCCCC2)c1)Nc1cccc([N+](=O)[O-])c1 ?
PLC-gamma1 inh: 0.3; GC-B act: -5.1; PLCb3 inh: -3.3; GC-A act: -3.4

Results for CCN(C(=O)Cn1cnc2c(nc3n2CCCCC3)c1=O)c1cccc(Cl)c1 ?
PLC-gamma1 inh: 11.7*; GC-B act: -2.8; PLCb3 inh: 0.2; GC-A act: -1.0; PLCgamma1 ctr: -7.0; PLCb3 confirm: -5.5

Results for Cn1nc(-c2ccccn2)nc2c(=O)n(C)c(=O)nc1-2 ?
PLC-gamma1 inh: 50.9*; GC-B act: 4.2; PLCb3 inh: -8.6; GC-A act: 9.0; PLCgamma1 ctr: 32.5*; PLCb3 confirm: -12.0

What do the screens show for `Cc1cc(=O)[nH]c(N2CCN(c3ccc(Cl)cc3)CC2)n1`?
PLC-gamma1 inh: 7.2; GC-B act: -3.6; PLCb3 inh: -1.5; GC-A act: -3.8

What do the screens show for `Cc1ccccc1C(=O)N[C@@H](Cc1cccnc1)C(=O)N1CCC[C@H]1C(=O)NCCc1ccccc1Cl`?
PLC-gamma1 inh: -1.0; GC-B act: -1.7; PLCb3 inh: -0.9; GC-A act: -0.1

Results for Cc1c(N=C2NC(=O)C(CC(=O)Nc3ccccc3)S2)c(=O)n(-c2ccccc2)n1C (stereo not drawn) ?
PLC-gamma1 inh: -1.0; GC-B act: -6.1; PLCb3 inh: -1.4; GC-A act: -4.2

Results for O=C(O)c1ccccc1-c1nc2ccccc2c(=O)[nH]1 ?
PLC-gamma1 inh: 9.9*; GC-B act: 2.1; PLCb3 inh: 6.3; GC-A act: 3.8; PLCgamma1 ctr: 1.6; PLCb3 confirm: 0.4

What do the screens show for `Cc1[nH][nH]c(=O)c1C=Nc1ccc(C(F)(F)F)cc1`?
PLC-gamma1 inh: 0.3; GC-B act: 7.8; PLCb3 inh: 2.5; GC-A act: -1.6

What do the screens show for `CCOC(=O)C1CN(C(C)(C)C)C(=O)C1=O` (stereo not drawn)?
PLC-gamma1 inh: -2.2; GC-B act: -6.6; PLCb3 inh: 0.5; GC-A act: 3.3

What do the screens show for `O=C(CSc1nc(=O)n(Cc2ccccn2)c2c1CCC2)Nc1ccc(F)cc1F`?
PLC-gamma1 inh: 13.0*; GC-B act: -0.6; PLCb3 inh: 7.4; GC-A act: -1.3; PLCgamma1 ctr: -2.4; PLCb3 confirm: 1.0

Results for COc1ccc(C(=O)NCc2nnc(SCC(=O)Nc3nnc(C)s3)o2)cc1 ?
PLC-gamma1 inh: -1.6; GC-B act: 0.6; PLCb3 inh: -1.0; GC-A act: 2.8

How did CCc1ccccc1NCC(=O)Nc1ccc(Cl)c(C(F)(F)F)c1 do in these assays?
PLC-gamma1 inh: 12.1*; GC-B act: 1.1; PLCb3 inh: 8.0; GC-A act: 2.9; PLCgamma1 ctr: -1.3; PLCb3 confirm: 0.9

How did CCOc1ccccc1N=c1oc2cc(O)ccc2cc1C(=O)NCC1CCCO1 (stereo not drawn) do in these assays?
PLC-gamma1 inh: inactive; GC-B act: -5.3; PLCb3 inh: inactive; GC-A act: -14.3

How did O=C1NC(Cc2ccccc2)c2nc3cc(F)ccc3c(=O)n2-c2ccccc21 (stereo not drawn) do in these assays?
PLC-gamma1 inh: 11.1*; GC-B act: 9.4; PLCb3 inh: -0.6; GC-A act: -4.0; PLCgamma1 ctr: -5.4; PLCb3 confirm: -4.6

Results for CCCCNC(=O)C1(C)CCCCN1C(=O)c1ccc(F)c(C)c1 (stereo not drawn) ?
PLC-gamma1 inh: 13.7*; GC-B act: 0.0; PLCb3 inh: 6.4; GC-A act: 1.0; PLCgamma1 ctr: -3.3; PLCb3 confirm: -0.1

How did CCOC(=O)C1(C(C)(C)CC)CC(CSc2nc3ccccc3[nH]2)OC1=O (stereo not drawn) do in these assays?
PLC-gamma1 inh: 12.5*; GC-B act: -6.5; PLCb3 inh: 6.1; GC-A act: -3.8; PLCgamma1 ctr: -5.9; PLCb3 confirm: -6.4

What do the screens show for `CC1=C(C(=O)N(C)C)CC(CC(=O)NCC2CCCCC2)C(=O)N1CCC1=CCCCC1` (stereo not drawn)?
PLC-gamma1 inh: 11.4*; GC-B act: 3.2; PLCb3 inh: 4.2; GC-A act: 0.5; PLCgamma1 ctr: -2.9; PLCb3 confirm: -0.2

What do the screens show for `CC(C)CC(=O)Nc1nnc(CSCc2ccc(F)cc2)s1`?
PLC-gamma1 inh: -1.7; GC-B act: -2.5; PLCb3 inh: -11.6; GC-A act: -0.1

How did COC1OC2COC(c3ccccc3)OC2C(OC(=O)c2ccccc2)C1OC(=O)c1ccccc1 (stereo not drawn) do in these assays?
PLC-gamma1 inh: 5.0; GC-B act: 1.5; PLCb3 inh: 3.7; GC-A act: -5.7

What do the screens show for `CN(CC(O)CN)CC(O)CN1CCCCC1` (stereo not drawn)?
PLC-gamma1 inh: 9.6*; GC-B act: 1.6; PLCb3 inh: 1.9; GC-A act: 0.0; PLCgamma1 ctr: -4.2; PLCb3 confirm: -2.1

Results for CCOC(=O)N1CC(C)N(CC(O)CN2CCOCC2)CC1C (stereo not drawn) ?
PLC-gamma1 inh: -0.7; GC-B act: 2.4; PLCb3 inh: 2.6; GC-A act: -4.8

Results for CC(Oc1ccccc1Cl)C(=O)/C=C/N(C)C (stereo not drawn) ?
PLC-gamma1 inh: -5.0; GC-B act: -1.8; PLCb3 inh: -11.8; GC-A act: 5.2

How did O=C(NN1C(=O)NC2(CCCCC2)C1=O)c1cc(F)cc(F)c1 do in these assays?
PLC-gamma1 inh: -0.8; GC-B act: 9.7; PLCb3 inh: -3.3; GC-A act: -0.2

How did COc1cc(C)c(C)cc1S(=O)(=O)N1CCN(Cc2ccc3c(c2)OCO3)CC1 do in these assays?
PLC-gamma1 inh: 10.2*; GC-B act: 3.4; PLCb3 inh: 10.8*; GC-A act: -0.4; PLCgamma1 ctr: -4.0; PLCb3 confirm: -0.5

How did Cc1c(NC(=O)Nc2ccc(C(C)(C)C)cc2)c(=O)n(-c2ccccc2)n1C do in these assays?
PLC-gamma1 inh: -0.2; GC-B act: -0.6; PLCb3 inh: 2.9; GC-A act: 0.0

Assay outcomes from PubChem.
